Compound activity: PubChem, The Scripps Research Institute Molecular Screening Center
Hits are enriched below; roughly 5.7% of the tested compounds scored in any of these assays.
DAX1 inh-1 – inhibitors of DAX1 repression of SF-1 activated StAR promoter; hit rate 1.1% among 370,000; AID 652010; HEK293T StAR-luciferase reporter, SF-1/DAX-1 repression relief; inhibition, % at 6.8 µM;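 active means inhibition above the mean over all tested compounds plus 3 SD, cut at about 3.6% in these data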;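 further: higher inhibition means more luminescence from relief of DAX-1 repression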
DAX1 inh-2 – NR0B1 (DAX1) inhibition; P51843; inhibition, % at 6.75 µM; hit rate 0.99% among 340,000; HEK293 Gal4-DAX1 luciferase reporter, luminescence;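 active means inhibition above the mean over all tested compounds plus 3 SD, cut at about 4.2% in these data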;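 further: inhibition shows as a rise in luminescence from relieved DAX1 repression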
Target sequence (P51843 207-470 limits assumed): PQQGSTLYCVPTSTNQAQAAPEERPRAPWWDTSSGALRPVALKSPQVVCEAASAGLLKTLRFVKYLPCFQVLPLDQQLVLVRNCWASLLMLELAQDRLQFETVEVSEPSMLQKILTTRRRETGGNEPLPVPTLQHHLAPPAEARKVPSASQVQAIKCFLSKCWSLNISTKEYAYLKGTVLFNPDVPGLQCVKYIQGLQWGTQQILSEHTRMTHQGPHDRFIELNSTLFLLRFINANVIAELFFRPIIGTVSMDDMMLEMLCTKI
hgDAF-12 ag – hgDAF-12 agonism, primary luciferase screen; AID 687014; hit rate 1.8% among 370,000; activation, % at 6.8 µM; HEK293 GAL4-hgDAF12 UAS-luciferase reporter, agonist luminescence; normalized to butyrate control;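 active means activation above a cutoff set at the mean of all screened compounds plus 3 SD, cut at about 10% in these data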
ssDAF12 agonist – activates DAF-12 receptor from parasite S. stercoralis; activation, % at 6.8 µM; HEK293 ssDAF-12/GRIP1 lit1-tk-luc reporter, luminescence; % of 3 µM dafachronic acid response; hit rate 1% among 370,000;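 active means activation above the mean over all tested compounds plus 3 SD, cut at about 0.9% in these data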
AHR act – activators of human aryl hydrocarbon receptor | P35869 | AHR-responsive luciferase reporter cells, luminescence | activation, % at 5 µM | hit rate 2.5% among 320,000 | AID 2796; in the data active means activation above about 47%
hcDAF12 agonist – H. contortus DAF-12 activation, primary screen; HEK293 hcDAF-12 lit1-tk-luc reporter, luminescence; 0% DMSO, 100% Δ7-dafachronic acid; activation, % at 6.8 µM; hit rate 1.4% among 370,000; AID 652067;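 active means activation above the mean of all tested compounds plus 3 SD, cut at about 5.5% in these data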
AHR act confirm – confirmation of human aryl hydrocarbon receptor activators. shares compounds with AHR act. activation, % at 9 µM. human cells, AHR-responsive luciferase reporter, luminescence. hit rate 87% among 2,300. AID 2845; in the data active means activation above about 49%;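 further: HepG2 hepatoma cells carrying a DRE-driven firefly luciferase reporter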
PXR act counter – PXR activation, counter-screen for AHR activators. shares compounds with AHR act. cell-based PXR reporter, luciferase luminescence. activation, % at 11.6 µM. hit rate 88% among 2,300; in the data active means activation above about 11%;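 further: human hepatoma DPX-2 cells expressing full-length human PXR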
A number is an active result; 0 = inactive; - = not tested or not shown.

SMILES	DAX1 inh-1	DAX1 inh-2	hgDAF-12 ag	ssDAF12 agonist	AHR act	hcDAF12 agonist	AHR act confirm	PXR act counter
CCCc1nn(C)c(C(=O)Nc2ccc(Cl)cc2)c1Cl	0	0	0	0	88	0	126	24
O=C(O)c1ccccc1C(=O)NCCc1ccc(Cl)cc1	0	0	0	0	96.6	0	63.7	10.5
Cc1ccc2c(c1)CCCN2C(=O)Nc1ccc2c(c1)OCO2	0	0	12	1.6	106	0	96	83
Cc1nc(-c2ccccn2)sc1C(=O)Nc1ccc(Cl)c(Cl)c1	0	0	0	0	109	0	57	40
CN(C)S(=O)(=O)c1ccc(Nc2ccc(-c3ccc4c(c3)OCCO4)nn2)cc1	0	0	0	0	0	0	-	-
Cc1oc(-c2cccc(Cl)c2)nc1CN(C)C1CCOC1 (centres undefined)	0	0	0	0	0	0	-	-
CC(C)N1CC(O)=C(c2nc3ccccc3c(=O)[nH]2)C1=N	0	0	0	0	0	0	-	-
CCOC(=O)Cc1nc(-c2ccccc2)n[nH]1	0	0	0	0	0	0	-	-
O=C(Nc1ccccc1)c1ccc(NCCN2C(=O)CCC2=O)c([N+](=O)[O-])c1	0	0	0	0	80.8	0	110.2	23.1
O=C(CCn1nc(-c2ccccc2)ccc1=O)N1CCN(c2ccccn2)CC1	0	0	0	0	82	0	0	0
CCCc1cc(=O)n2[nH]c(-c3ccc(Br)cc3)cc2n1	0	0	0	1.1	104	5.6	110	47
CC(C)C(=O)Nc1cc(S(=O)(=O)Nc2ccc(Cl)cc2)ccc1Cl	0	0	0	0	0	0	-	-
O=C(NC1=C(Nc2ccc(F)cc2)C(=O)c2ccccc2C1=O)c1ccc(Cl)cc1	0	0	0	0	88	0	90	72
COc1ccccc1CN1CCc2c([nH]c3ccccc23)C1	0	0	0	0	99	0	90	27
CCCN(CCC)S(=O)(=O)c1cccc(C(=O)Nc2ccc3c(c2)OCO3)c1	0	0	0	0	0	0	-	-
C=CCOn1c(C)c(C(C)=O)c2c3nonc3ccc21	0	0	0	0	80.9	0	70.9	47.7
Cc1occc1C(=O)Nc1sc2c(c1C(N)=O)CCCCC2	0	0	0	0	83.0	0	78.6	48.9
COc1ccccc1Cc1c(C2CCCCC2)nc2ccc(C)cn12	0	-	0	0	-	0	-	-
CCc1ccccc1NC(=O)Nc1ccc2c(c1)OCO2	0	0	0	0	87	0	92	86
Cc1cc(S(=O)(=O)N2CCCCC2CCNC(=O)C(=O)NCc2cccnc2)ccc1F (centres undefined)	0	0	0	0	0	0	-	-
Nc1nc(Br)c2c(F)cccc2c1-c1ccccc1	0	0	0	0	0	0	-	-
CC/C(=N\NC(=S)Nc1cccc(C)c1)c1ccccc1	0	0	0	0	87	0	55	24
O=[N+]([O-])c1c(NCCCO)cc(SCc2ccco2)c2nonc12	0	0	0	0	0	0	-	-
COC(=O)N/N=C(\C)c1ccco1	0	-	0	0	0	0	-	-
Cc1cc(C)cc(OCCN2CCOCC2)c1	0	0	0	0	0	0	-	-
SMILES	DAX1 inh-1	DAX1 inh-2	hgDAF-12 ag	ssDAF12 agonist	AHR act	hcDAF12 agonist	AHR act confirm	PXR act counter
Cc1ccc(CSc2nc3ccccc3cc2C=O)cc1	0	0	0	0	82	0	72	15
Cn1c(CNC(=O)CNC(=O)c2cccc(Cl)c2)cc(=O)n(C)c1=O	0	0	0	0	0	0	-	-
CCCSc1nc2c(cnn2-c2ccccc2)c(=O)[nH]1	0	0	0	0	0	0	-	-
COc1ccccc1N(CC(=O)NCC1CCCO1)C(=O)CCC(=O)Nc1cc(C)on1 (centres undefined)	0	0	0	0	0	0	-	-
COc1ccccc1N1CCN(S(=O)(=O)CCNC(=O)CCCc2ccccc2)CC1	0	0	0	0	0	0	-	-
Cc1ccc(C(=O)Nc2ccc3c(c2)OCO3)o1	0	0	0	0	122	0	108	39
Clc1ccc(-c2nnc(-c3ccccc3)c(N3CCSCC3)n2)cc1	0	0	0	0	0	0	-	-
O=C1c2ccccc2C(O)N1Cc1cccs1 (centres undefined)	0	0	0	0	0	0	-	-
COc1ccc(Cl)cc1NC(=O)c1cc(-c2ccccc2)on1	0	0	0	0	0	0	-	-
C=CCN1C(=O)C(CC(=O)NCC)SC1=Nc1cc(Cl)ccc1Cl (centres undefined)	0	0	0	0	0	0	-	-
CCc1ccc(Nc2n[n+](-c3ccccc3)c(-c3ccc(SC)cc3)s2)cc1	0	0	0	0	0	0	-	-
CCN(CC)S(=O)(=O)c1cccc(C(=O)Nc2ccc3c(c2)OCO3)c1	0	0	0	0	165	0	103	134
COc1ccc(/C=N/Nc2nc3ccccc3[nH]2)cc1OC	0	0	0	0	110.7	0	85.5	-
COc1ccc(C)cc1NC(=O)C(OC(=O)CNC(=O)c1ccc(Br)cc1)c1ccccc1 (centres undefined)	0	0	0	0	81	0	85	51
COc1cccc(S(=O)(=O)N(C)C[C@H]2Oc3ncc(Br)cc3C(=O)N([C@H](C)CO)C[C@H]2C)c1	0	0	0	0	-	0	-	-
CN(C(=S)NC(=O)c1ccc(Cl)cc1)C1CCCCC1	0	0	0	0	91	0	113	94
O=C1Nc2cc(C(=O)NCCCN3CCOCC3)ccc2S/C1=C/c1ccccc1F	0	0	0	0	0	0	-	-
C#CCOCCOCCOCCNc1nc(N2CCN(C(=O)C([C@@H](C)CC)n3cc(C(N)Cc4ccc(O)cc4)nn3)CC2)nc(N2CCN(C(=O)[C@H](CCC(=O)O)n3cc(C(N)[C@H](C)CC)nn3)CC2)n1 (some centres undefined)	0	0	0	0	0	0	-	-
CCOc1ccccc1Nc1nnc(SCC(=O)Nc2cccc(S(=O)(=O)NC3=NCCCCC3)c2)s1	0	0	0	0	87	0	76	127
CC(C)C(=O)NC(=S)Nc1sc2c(c1C(N)=O)CCCC2	0	0	11.1	0	89.5	0	96.7	16.0
O=C(NN=C1CCC(c2ccccc2)CC1)c1ccccc1-n1cccc1 (centres undefined)	0	0	0	0	117	0	0	0
c1ccc(-c2ccc(-n3ccnc3)cc2)cc1	0	0	0	0	0	0	-	-
CC(=O)c1c(C)[nH]c(C(=O)NCCC2=CCCCC2)c1C	0	0	0	0	146	0	110	70
Clc1ccc2c(c1)C(c1cccs1)=NNC(c1cccnc1)=N2	0	0	0	0	105	0	56	50
c1ccc(-n2nnc3cnccc32)cc1	0	0	0	0	0	0	-	-
O=C(NN=C1CCCCCC1)c1c[nH]c2ccccc12	0	0	0	0	91	0	0	0
Cc1nn(CC(=O)N2CCC(C)CC2)c(=O)c2cccn12	0	0	0	0	0	0	-	-
